Screening data as filed in PubChem BioAssay.
In the library only some 19% were active in any assay of this set; here they are far more common.
TDP1 cell CPT = DT40-hTDP1 cell growth loss with CPT | chicken DT40 Tdp1-/-;hTDP1 cells + 20 nM CPT, ATP luminescence, 48 h | Potency, µM (top dose mostly 46.2 µM), most hits filed as inhibitors | actives 12% (n = 420,000) | AID 686979; also: nearly all actives have a fitted effect of over 55% in size
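Chicken DT40 Tdp1-/- cells stably complemented with human TDP1 were seeded at 400 cells/well in medium containing 20 nM camptothecin, exposed to pin-transferred compounds, and grown at 37 °C for at least 48 hr. Viability was read as ATP luminescence.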
IL1B secr inh = inhibitors of inflammasome signaling (IL-1 beta secretion); THP-1 LPS/ATP IL-1B secretion, AlphaLISA, 16 h; active compounds read low; actives 4.7% (n = 360,000); AID 743279; activity change, % at 57.5 µM; in the data active = activity change below about -50%; inconclusive = mostly about -30% to -49%
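Secreted IL-1B measured by AlphaLISA bead assay after 16 h compound exposure of THP-1 cells; compounds (final up to 57.5 uM) added 1 h before LPS (250 ng/mL) and ATP (1.25 mM) stimulation; lower signal means less secretion.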
HT1080 IDH1KD tx = kills HT-1080 cells with IDH1 knockdown. HT-1080 IDH1 knockdown viability, ATP luminescence, 48 h. AID 686971. Potency, µM (series often up to 46.1 µM), usual class: cytotoxic. actives 2% (n = 360,000)
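IDH1KD HT-1080 cells, 750/well, RPMI + 5% FBS; compound pinned after 2 h settling; 48 h, 37 °C; CellTiter-Glo luminescence; % activity normalised to DMSO and no-cell wells; curves fitted, classed by r2 and efficacy.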
HT1080NT lethal = kills 2HG-producing HT-1080-NT fibrosarcoma cells. HT-1080-NT fibrosarcoma viability, CellTiter-Glo ATP luminescence, 48 h. Potency, µM (top dose mostly 46.1 µM), actives largely listed as cytotoxic. actives 1.6% (n = 360,000);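 also: NT is the 2HG producing partner of a matched IDH1 knockdown line; nearly all actives have a fitted effect of over 55% in size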
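Toxicity toward the 2HG-producing NT line was scored as %Activity, normalised to DMSO and no-cell wells, from CellTiter-Glo luminescence after 48 hours' treatment.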
TDP1 cell noCPT = qHTS for Inhibitors of human tyrosyl-DNA phosphodiesterase 1 (TDP1): qHTS in cells in absence of CPT. AID 686978, 2013. Potency, µM (highest dose often 46.2 µM), most hits filed as inhibitors. DT40 Tdp1-/- hTDP1 cells, no CPT, ATP luminescence, 48 h. actives 15% (n = 420,000); also: nearly all actives have a fitted effect of over 55% in size
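Luminescent ATP content (CellTiter-Glo) served as the growth readout. Knockout chicken DT40 cells expressing human TDP1 were exposed to compounds without camptothecin for a minimum 48 hr at 37 °C.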
Hits are given with their value; . = inactive; ? = inconclusive; / = no result given; ! = not confirmed by another sample; [ ] = dose if it differs, or a comment. Unless noted, calls follow the shape of the dose curve; as a rule, active = well fitted curve in the direction sought with a large enough effect; inconclusive = small, poorly fitted or top-dose-only effect, or another doubt; inactive = no such curve, though single readings can be large; an effect the other way counts as inactive or inconclusive.

SMILES | TDP1 cell CPT | IL1B secr inh | HT1080 IDH1KD tx | HT1080NT lethal | TDP1 cell noCPT
O=C1CN(C(=O)c2cccc(Br)c2)c2ccccc2N1 | 15µM | . | ? | 15µM | 12µM
CCOc1cc(/C=C/c2nc3ccccc3s2)ccc1OCC(=O)N1CCOCC1 | . | . | . | . | 21µM
O=C(N/N=C/C=C\c1ccccc1[N+](=O)[O-])c1ccccn1 | ? | . | . | ? | .
CN(CC(=O)Nc1cccc(F)c1)C(=O)c1cc(-c2ccccc2)nc2ccccc12 | ? | . | . | . | ?
CCCN1C(C(=O)c2ccccc2)=C(OC(=O)c2ccc(OC)cc2)c2ccccc2S1(=O)=O | 5.2µM | / | / | / | 5.2µM
Cc1cc(C)nc(Nc2cccc(Cl)c2)n1 | . | . | . | . | .
Cc1ccc(NC(=O)CN(C)S(=O)(=O)c2cnc[nH]2)c(C)c1 | . | . | . | . | .
COc1cc(O)c(C(=O)c2ccccc2)cc1O | 4.1µM | / | / | / | 4.6µM
CCOc1ccccc1NC(=O)Cn1c(=O)n(CC(=O)NCc2ccccc2Cl)c(=O)c2sccc21 | 8.2µM | / | / | / | 9.2µM
CCOc1ccc(-n2nc3cc(C)c(NC(=O)c4cc(OCC)c(OCC)c(OCC)c4)cc3n2)cc1 | . | / | / | / | .
Cn1c(=O)[nH]c(=O)c2c1nc(Br)n2C/C=N/Nc1ccccc1 | . | . | 5.8µM | 3.7µM | .
COC(=O)COc1ccc(-c2nccc(-c3ccccn3)n2)cc1 | . | . | . | . | .
O=C1CC(c2ccccc2F)c2cc3c(cc2N1)CCC3 (centres undefined) | 3.3µM | . | 0.89µM | 1.6µM | 4.6µM
CCC(=O)N1CCc2cc(Br)cc(S(=O)(=O)N3CCCC(C(=O)Nc4ccc(CC)cc4)C3)c21 (centres undefined) | . | / | / | / | ?
COC(=O)c1c(C)oc2ccc(N(C(=O)Oc3ccccc3)S(=O)(=O)c3ccc(C(C)(C)C)cc3)cc12 | 3.7µM | / | / | / | 1.5µM
COc1ccc(/C=N/N2CCN(c3ccc(Cl)cc3)CC2)cc1O | . | . | . | . | .
N=C(N)c1ccc(OCCCOc2ccc(C(=N)N)cc2)cc1 | 6.7µM | / | / | / | 6.7µM
Cc1nn(CC(=O)N2c3ccccc3NC(=O)C2(C)C)c(C)c1[N+](=O)[O-] | . | . | . | . | ?
CN1CCC[C@@H]1CCNC(=O)c1c(-c2ccc3c(c2)OCO3)noc1-c1ccsc1 | . | -76 | . | . | .
Cc1ccc(NC(=O)c2c3c(nc4ccccc24)CCC3)cc1S(=O)(=O)N(C)C | 16.4µM | . | . | . | ?
O=C(NC1CCCCCC1)C1c2ccccc2C(=O)N1Cc1ccc(F)cc1 (centres undefined) | . | / | / | / | .
N#Cc1ccc(Oc2ccc(C#N)c(C#N)c2)cc1C#N | . | . | . | . | .
CCOC(=O)c1c(S(=O)(=O)NCC(=O)Nc2ccc(F)cc2)c(C)n(C)c1C | . | . | . | . | .
COc1ccc(-c2nc(N/N=C(\C)c3ccc(O)cc3)c3ccccc3n2)cc1 | 20.6µM | . | ? | ? | 7.31µM
COc1ccccc1N1C(N)=NC(N)=NC12CCCCC2 | . | . | . | . | ?
SMILES | TDP1 cell CPT | IL1B secr inh | HT1080 IDH1KD tx | HT1080NT lethal | TDP1 cell noCPT
Cc1ccc2c(c1)c(C)cc[n+]2Cc1ccccc1 | 2.6µM | . | ? | . | 2.9µM
Cc1ccc(NC(=O)CCC(=O)NNC(=O)C(c2ccccc2)c2ccccc2)c(C)c1 | ? | . | . | . | .
O=C(Nc1ccc(Cl)c(Cl)c1)Nc1ccccc1O | ? | . | . | . | ?
O=C(O)c1cccc(Nc2ccc([N+](=O)[O-])cn2)c1 | . | . | . | . | .
CCOC(=O)c1cccnc1NC(=O)c1ccccc1 | . | . | . | . | ?
CC1CC(C)CN(C(=O)c2ccc(S(=O)(=O)N3CC(C)CC(C)C3)cc2)C1 (centres undefined) | 23µM | -77 | . | . | 18µM
C[C@@H]1CN([C@H](C)CO)C(=O)CCCn2nncc2CO[C@@H]1CN(C)C(=O)CCC(F)(F)F | . | . | . | . | .
Cc1ccc(N2CCN(C(=O)C(=O)c3cccc([N+](=O)[O-])c3)CC2)cc1 | ? | . | . | . | ?
O=[N+]([O-])c1cc(S(=O)(=O)N2CCCCC2)ccc1NCCCN1CCOCC1 | . | . | . | . | .
CS/C(=C/[N+](=O)[O-])Nc1cccc2c1C(C)CC2(C)C (centres undefined) | . | . | . | . | .
Cc1ccc(NC2=C(C(=O)c3ccccc3)N(C)S(=O)(=O)c3ccccc32)cc1 | 29µM | . | . | . | 26µM
COc1ccc(Br)cc1CNC(=O)Cn1c(=O)c2cccn2c2ccc(F)cc21 | 4.6µM | / | / | / | 13µM
CSCc1ccc(C(=O)OCC(=O)NC2CCCC2)o1 | . | . | . | . | .
C=CS(=O)(=O)N(Cc1ccc(Cl)c(Cl)c1)C[C@@H](O)CO | 21µM | -104 | ? | ? | 21µM
Cc1nn(-c2ccccc2)c(C)c1/C=N/n1c(-c2ccncc2)n[nH]c1=S | . | . | . | . | .
C#CCOCCOCCOCCNc1nc(OC)nc(N2CCN(C(=O)[C@H](CCC(=O)O)n3cc(C(N)CO)nn3)CC2)n1 (some centres undefined) | . | . | . | . | .
CC1CCCCC1NC(=O)CCCCn1c(=O)[nH]c2ccsc2c1=O (centres undefined) | . | . | . | . | .
OCCNc1nc(-c2ccccc2)nc2ccccc12 | . | ? | . | . | .
Cc1ccc(S(=O)(=O)N2CCCC2C(=O)Nc2nc3c(s2)CCCC3)cc1 (centres undefined) | ? | . | . | . | 23µM
CN(C)c1ccc(/C=C2\Cc3ccccc3C2=O)cc1 | ? | / | / | / | 3.5µM
CCOC(=O)N1CCc2c(sc(NC(=O)c3ccc(S(=O)(=O)N4CCCC4)cc3)c2C#N)C1 | 20.6µM | . | . | . | 14.6µM
CCc1noc(C)c1C(=O)NNC(=O)COc1ccccc1C | . | . | . | . | .
CCCC(=O)Nc1nc2ccc(NC(=O)c3ccc(Br)o3)cc2s1 | ? | -61 | . | . | 23µM
O=C(/C=C/c1ccccc1Cl)NCc1cccs1 | ? | . | . | . | ?
